# Measurements from publication PMC5540273 (PLoS ONE, 2017).
# pKd: −log10 of the molar value.
# How the values were obtained:
# LKB1 = test system: T1, LKB1
# T1 construct: gene STK11
# LOK = test system: T2, LOK
# T2 construct: gene STK10
# MEK1 = test system: T3, MEK1
# T3 construct: gene MAP2K1
# 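Also: kd values determined as follow-up on hits from a single-replicate KINOMEscan panel screen.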
compound,measurement,setting,value
CCn1c(-c2nonc2N)nc2ccccc21 [SB-693162/GW549034],pKd,LATS2,5.74
same,pKd,LRRK2,< 5.00
Nc1ncnc2c1ncn2-c1cccc2ccccc12 [SKF-97184],pKd,LKB1,< 5.00
COc1cc2ncn(-c3cc(OCc4ccncc4Br)c(C(N)=O)s3)c2cc1OC [GW854278],pKd,LOK,6.30
Cc1nnc(-c2ccc(C)c(-c3ccc(C(=O)O)cc3)c2)o1 [GW608005],pKd,LOK,< 5.00
Cc1ccccc1COc1cc(-n2cnc3cc(Cl)ccc32)sc1C(N)=O [GW813349],pKd,LRRK2,< 5.00
Nc1n[nH]c2nnc(-c3ccccc3)c(-c3ccccc3)c12 [GW554060],pKd,LYN,< 5.00
CCS(=O)(=O)c1ccc(OC)c(Nc2ncc(-c3ccc(F)cc3)o2)c1.Cl [GW591947],pKd,MAK,< 5.00
Cc1nnc(-c2ccc3ncn(-c4ccc(S(C)=O)cc4)c3c2)o1 (centres unmarked),pKd,MAP4K2,< 5.00
CN1C(=O)C(Nc2cc(Cl)c(O)c(Cl)c2)=C(c2ccc(Cl)cc2)C1=O [SB-404321],pKd,MAPKAPK2,< 5.00
CN1C(=O)C(Nc2ccccc2)=C(c2ccccc2)C1=O [SB-300079],pKd,MAST1,< 5.00
Cc1cccc(-c2nc(Nc3ccc4c(cnn4C)c3)c3ccccc3n2)n1 [GW876731],pKd,MAST1,< 5.00
Cn1c(=O)c(F)c(Nc2ccc(I)cc2F)c2c(=O)n(OC[C@H](O)CO)cnc21,pKd,MEK1,7.47
COc1cc2nccc(Nc3cccc(Oc4ccccc4)c3)c2cc1OC.Cl [GW284543],pKd,MEK1,7.00
